Some test systems named below: SK-MEL-2 melanoma; EKVX NSCLC; SN12C renal; UO-31 renal; TK-10 renal; ACHN renal; CAKI-1 renal; A498 renal; CCRF-CEM leukemia; MOLT-4 leukemia.
Common to all, as to assay: NCI-60 one-dose screen, 48 h (100 = growth as untreated, 0 = no growth, -100 = all killed)
Holding throughout (details): 10 µM unless noted

The panel holds about 83,000 compounds, 20% with a hit somewhere; the sample as a whole holds those more often.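 Each cell line was grown in a 96-well plate and treated with one concentration of compound for 48 hours. Values below 10 were considered active.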 A number with no mark means an inactive call. Active and inactive are the calls of the source.

Consider `COc1cc2c(=O)n(CC3CCCCC3)c3c4cc[nH]c4ncc3c2cc1OC`, for which the growth in the experiment with SK-MEL-2 melanoma was 64%; in the experiment with EKVX NSCLC, 63.9%; in the experiment with SN12C renal it was 25.7%; in the experiment on UO-31 renal, 23.1%; with TK-10 renal it was 49.8%; in the experiment with ACHN renal it was 26.8%. In addition, the growth is 37.7% in the experiment with CAKI-1 renal, -5.29% (active) in the experiment on A498 renal, 39.5% in the experiment on CCRF-CEM leukemia and 49.5% in the experiment with MOLT-4 leukemia.

In the case of `CC(C)Oc1nc2c(c(=O)n(C)c(=O)n2C)n1C`, the growth is 107% in the experiment with SK-MEL-2 melanoma; 103% in the experiment on EKVX NSCLC; 108% in the experiment on SN12C renal; 91.3% in the experiment on UO-31 renal; 95.3% in the experiment with TK-10 renal; 101% in the experiment with ACHN renal. For the same molecule, the growth in the experiment on A498 renal was 106%; with CCRF-CEM leukemia it was 95.3%; in the experiment with MOLT-4 leukemia, 94.4%.

As to `CCNS(=O)(=O)c1ncnc2nc[nH]c12`, the growth in the experiment on SK-MEL-2 melanoma is 109%; in the experiment on EKVX NSCLC, 104%; with SN12C renal, 112%; with UO-31 renal, 85.8%; in the experiment on TK-10 renal, 122%; in the experiment with ACHN renal, 119%. Moreover, the results for the growth in the experiment on A498 renal, in the experiment on CCRF-CEM leukemia and with MOLT-4 leukemia were 110%, 91.1% and 122%, respectively.

For the molecule `CCC(=O)OCc1cccc(OC)c1`, the growth with SK-MEL-2 melanoma is 111%; in the experiment with EKVX NSCLC it was 91.3%; with SN12C renal, 99%; in the experiment with UO-31 renal it was 92.9%; in the experiment with TK-10 renal, 119%; in the experiment on ACHN renal, 93%. The growth in the experiment with A498 renal was 102%; in the experiment with CCRF-CEM leukemia it was 73.3%; with MOLT-4 leukemia, 87.9%.

For `Nc1ccc(Nc2nccc(-c3ccc4ccccc4c3)n2)cc1`, the growth with SK-MEL-2 melanoma is 5.47% (active); in the experiment on EKVX NSCLC it was 61%; in the experiment with SN12C renal it was 46.8%; with UO-31 renal, 45.7%; with TK-10 renal, 58.7%; in the experiment on ACHN renal, 45.6%. Further, the growth in the experiment with A498 renal is 16.6%; with CCRF-CEM leukemia, 27.3%; in the experiment with MOLT-4 leukemia it was 20.2%.

For the molecule `CN1CCN(Cc2ccc(NC(=O)c3[nH]ncc3Nc3ncnc4c3CCC4)cc2)CC1`, the growth was 13.6% in the experiment with SK-MEL-2 melanoma; 26% in the experiment on EKVX NSCLC; 6.07% (active) in the experiment on SN12C renal; 6.53% (active) in the experiment with UO-31 renal; 2.4% (active) in the experiment on TK-10 renal; -10.8% (active) in the experiment on ACHN renal. In addition, the growth in the experiment with CAKI-1 renal was 9.41% (active); with A498 renal it was -21.7% (active); with MOLT-4 leukemia, -2.96% (active).

For `CCCCCCCCCCNC(=O)CCl`, the growth was 85.7% in the experiment with SK-MEL-2 melanoma; 95.9% in the experiment with EKVX NSCLC; 63.8% in the experiment on SN12C renal; 58.1% in the experiment on UO-31 renal; 83.8% in the experiment on TK-10 renal; 78% with ACHN renal. The growth in the experiment on CAKI-1 renal is -59.4% (active); in the experiment with A498 renal it was 85.9%; in the experiment on MOLT-4 leukemia, 54.8%.

`C=C1CC2(OC1=O)C(=O)N(CCCCCCCCCCCCN1C(=O)C3(CC(=C)C(=O)O3)c3ccccc31)c1ccccc12` (stereo not given): the growth with SK-MEL-2 melanoma was 73.3%; in the experiment on EKVX NSCLC, 98%; with SN12C renal, 53.1%; with UO-31 renal, 76.6%; in the experiment on TK-10 renal, 96.1%; with ACHN renal it was 97.8%. For the same molecule, the growth in the experiment with CAKI-1 renal was 80.2%; in the experiment with A498 renal, 59.5%; in the experiment on MOLT-4 leukemia, 2.36% (active).

On to `CC1=CC(=O)CC(C)(C)[C@@]1(O)/C=C/[C@@H](C)O`, for which the growth in the experiment on SK-MEL-2 melanoma is 112%; with EKVX NSCLC it was 91.6%; in the experiment with SN12C renal, 105%; with UO-31 renal it was 95.3%; with TK-10 renal it was 108%; with ACHN renal it was 109%. Also, the growth in the experiment on A498 renal was 94.1%; in the experiment on CCRF-CEM leukemia, 104%; with MOLT-4 leukemia, 108%.

As to `CCN(CC)CC(O)CNc1c2ccc([N+](=O)[O-])cc2nc2cc(OC)c(OC)cc12` (stereo not given), the growth in the experiment on SK-MEL-2 melanoma is -48.7% (active); with EKVX NSCLC, -27.4% (active); in the experiment with SN12C renal, -34.1% (active); with UO-31 renal, 4.89% (active); in the experiment with TK-10 renal, 2.27% (active); in the experiment on ACHN renal it was 11.1%. The growth with A498 renal was -52.9% (active); in the experiment with CCRF-CEM leukemia, 9.53% (active); in the experiment on MOLT-4 leukemia it was -9.91% (active).

Regarding `CCC(c1ccc(O)cc1)C(CC)c1ccc(O)c(F)c1` (stereo not given), the growth is 75.1% with SK-MEL-2 melanoma; 84.2% in the experiment on EKVX NSCLC; 88.2% with SN12C renal; 55.4% in the experiment on UO-31 renal; 96.6% in the experiment on TK-10 renal; 90.5% in the experiment with ACHN renal. The values for the growth with CAKI-1 renal, with A498 renal and in the experiment with MOLT-4 leukemia were 89.2%, 107% and 54.9%, respectively.

Consider `CCN1CCN(Cc2ccc(NC(=O)Nc3nc4ccc(Oc5ccnc(C(=O)NC)c5)cc4s3)cc2C(F)(F)F)CC1`, for which the growth in the experiment with SK-MEL-2 melanoma was -22.8% (active); in the experiment on EKVX NSCLC it was 14.2%; with SN12C renal it was -75.4% (active); in the experiment on UO-31 renal it was -80.5% (active); with TK-10 renal it was -35.9% (active); in the experiment on ACHN renal, -84.5% (active). Further, the figures for the growth in the experiment on A498 renal and with CCRF-CEM leukemia were -33.4% (active) and 0.0502% (active), respectively.

For the molecule `CCN(CC)Cc1cc(Nc2c3ccccc3nc3cc(Cl)ccc23)ccc1O`, the growth in the experiment with SK-MEL-2 melanoma was -74.2% (active); with EKVX NSCLC it was -55.1% (active); in the experiment with SN12C renal, -36.9% (active); in the experiment on UO-31 renal, -72.9% (active); in the experiment on TK-10 renal, -65.6% (active); in the experiment on ACHN renal, -97.3% (active). In addition, the growth is -61.4% (active) in the experiment on A498 renal, -11.9% (active) in the experiment with CCRF-CEM leukemia and -28.9% (active) in the experiment on MOLT-4 leukemia.

Take `O=C(/C=C\c1cccc([N+](=O)[O-])c1)c1ccccc1`: the growth was 100% in the experiment with SK-MEL-2 melanoma; 96.9% in the experiment with EKVX NSCLC; 97.2% with SN12C renal; -64.5% (active) with UO-31 renal; 68.1% in the experiment with TK-10 renal; -50.1% (active) in the experiment on ACHN renal. Besides, the results for the growth in the experiment with A498 renal, with CCRF-CEM leukemia and in the experiment with MOLT-4 leukemia were 91.4%, -23.9% (active) and 18.9%, respectively.

In the case of `C/C=C/C(N)=O`, the growth is 119% with SK-MEL-2 melanoma; 95.9% with EKVX NSCLC; 106% in the experiment on SN12C renal; 91.7% in the experiment with UO-31 renal; 105% in the experiment on TK-10 renal; 96.8% in the experiment with ACHN renal. In addition, the growth is 98% in the experiment on CAKI-1 renal, 108% with A498 renal and 96.2% in the experiment on MOLT-4 leukemia.

The record behind these values is PubChem BioAssay (NCI).
